The nature of experiment [1]: Nuclear factor erythroid 2-related factor 2/antioxidant responsive element (Nrf2/ARE) small molecule agonists: qHTS cell viability counter screen in human keratinocytes (AID 1919968; active = well fitted curve in the direction sought with a large enough effect in the repeat runs; an effect the other way counts as inactive or inconclusive; also: nearly all actives have a fitted effect of over 55% in size; also: potency is read from the fitted curve at half-maximal effect). The method, boiled down:
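After a 5 h attachment period, ARE-reporter keratinocytes were dosed with compounds in DMSO and then cultured 23 h at 37 C. Cell viability came from CellTiter-Fluor signal read after a further 1 h.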
(qHTS replaces the single test concentration by a dilution series.)

Experiment [2] has as its target Gonadotropin-releasing hormone receptor (Homo sapiens) (UniProt P30968). In words: Human gonadotropin-releasing hormone receptor (GnRHR) small molecule agonists, calcium flux assay in GnRHR-HEK293 cells (AID 1920063). Also: nearly all actives have a fitted effect of over 35% in size. Also: potency is read from the fitted curve at half-maximal effect. The method, boiled down: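 We seeded human GnRHR-expressing HEK293 cells for 18 hours, loaded them with calcium dye for an hour at 37 C, added test compounds, and recorded fluorescence intensity kinetically for three minutes.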

Experiment [3] concerns the target KiSS-1 receptor (Homo sapiens) (UniProt Q969F8). The experiment can be described thus: Human kisspeptin (KISS1R) small molecule agonists, calcium flux assay in KISS1R-HEK293 cells (AID 1920064; active = well fitted curve in the direction sought with a large enough effect in the repeat runs; an effect the other way counts as inactive or inconclusive; also: potency is read from the fitted curve at half-maximal effect). A digest of the protocol: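 Kinetic calcium assay, 1 s sampling over 3 min at Ex/Em 480/540, in HEK293 cells engineered with human KISS1R; compounds delivered in DMSO after 1 h dye loading.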
A general note: Calcium assays in cells follow changes in intracellular calcium, usually with a dye or a luminescent sensor.

Experiment [4] is described as follows: G protein-coupled receptor (GPCR) small molecule agonists, calcium flux assay: HEK293 wild type cell line counter screen (AID 1920065). Also: potency is read from the fitted curve at half-maximal effect. The method, boiled down: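 Calcium-sensitive dye, loaded 1 h at 37 C into cells cultured 18 h, reports compound-evoked calcium release as fluorescence (Ex/Em 480/540), measured over 3 min. Agonist mode; 15-point titrations, triplicate.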

Experiment [5] in a line: p53 small molecule agonists, cell-based qHTS assay with human liver microsomes (AID 1963577). The method, boiled down:
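Cells carrying a p53-responsive bla reporter were rested 5 h (37 C, 5% CO2) before compound transfer. Human liver microsomes plus NADPH, 0.5 mg/mL final apiece, supplied metabolism during the 16 h 37 C exposure.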

Experiment [6] is described as follows: p53 small molecule agonists, cell-based qHTS assay with human liver microsomes: qHTS cell viability counter screen (AID 1963579). Also: nearly all actives have a fitted effect of over 45% in size. A digest of the protocol:
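Seed p53RE-bla cells at 4,000 per well; incubate 5 h at 37 C; add compound, human liver microsomes and NADPH; incubate 16 h at 37 C; add CellTiter-Glo; after 30 min at room temperature, read luminescence.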

Experiment [7] can be described thus: p53 small molecule agonists, cell-based qHTS assay with rat liver microsomes: qHTS cell viability counter screen (AID 1963580). Also: nearly all actives have a fitted effect of over 45% in size. The method, boiled down:
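p53RE-bla HCT-116 cells were exposed 16 h at 37 C to compounds with rat liver microsomes (0.5 mg/mL) and NADPH (0.5 mg/mL). Viability was measured in the same wells as ATP content by CellTiter-Glo luminescence.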

The nature of experiment [8]: p53 small molecule agonists, cell-based qHTS assay: qHTS cell viability counter screen (AID 1963581). Also: nearly all actives have a fitted effect of over 45% in size. A digest of the protocol: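 Following 5 h attachment, HCT-116 p53RE-bla cells took up compound for 16 h at 37 C; the reporter was read with B/G FRET substrate (2 h RT), and viability then via CellTiter-Glo ATP luminescence.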
Experiment [9] is described as follows: p53 small molecule agonists, cell-based qHTS assay (AID 1963582; active = well fitted activation curve with a large enough effect in the signal ratio in the repeat runs, not every such curve was filed as active; the % refers to the signal ratio). A digest of the protocol:
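In this cell-based concentration-response screen, a p53 response element drives beta-lactamase; cells received DMSO-borne compounds after 5 h culture and were incubated a further 16 h before FRET substrate development.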

A short description of experiment [10]: cAMP Responsive Elements (CRE) small molecule agonists, cell-based qHTS assay (AID 1963590). The method, boiled down: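 A CRE-responsive beta-lactamase reporter in HEK 293T cells was used. Treatment ran 3 h at 37 C; detection used LiveBLAzer B/G FRET substrate for 2 h at room temperature.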
Experiment [11] in a line: cAMP Responsive Elements (CRE) small molecule antagonists, cell-based qHTS assay (AID 1963591; active = well fitted inhibition curve with a large enough effect in the signal ratio in the repeat runs, not every such curve was filed as active; the % refers to the signal ratio). The method, boiled down: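 HEK293T cells carrying a CRE-driven beta-lactamase reporter receive compound and NKH477 (0.25 uM final) for 3 h. Fluorescence from LiveBLAzer B/G FRET substrate is read after 2 h at room temperature.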
Experiment [12] addresses Beta-2 adrenergic receptor (Homo sapiens) (UniProt P07550). The experiment can be described thus: Adrenergic beta2 receptor (ADRB2) small molecule antagonists, cell-based qHTS assay (AID 1963592). Also: series mostly up to about 92 µM; nearly all actives have a fitted effect of over 50% in size. The method, boiled down:
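Cells (CHO, stable ADRB2 overexpression) incubated 18-20hr at 37C; compounds added from DMSO; agonist mix (1nM isoproterenol, 100uM IBMX, 25uM Ro-20-1724) added; 0.5hr RT; d2-cAMP and anti-cAMP-cryptate added; 1hr RT; 665/615 nm read.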

Experiment [13] has the same target. In words: Adrenergic beta2 receptor (ADRB2) small molecule agonists, cell-based qHTS assay (AID 1963593).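 Also: CHO cells stably overexpressing human ADRB2.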 The method, boiled down: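 CHO cells stably over-expressing ADRB2 were plated overnight at 37C, then dosed with compounds plus a stimulation mix containing 100uM IBMX and 25uM Ro-20-1724 for 0.5hr at room temperature. cAMP was measured by HTRF competition, 1hr.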

The target in experiment [14] is D(2) dopamine receptor (Homo sapiens) (UniProt P14416). In words: Dopamine D2 receptor (DRD2) small molecule agonists, cell-based qHTS assay (AID 1963594). Also: nearly all actives have a fitted effect of over 35% in size. Also: potency is read from the fitted curve at half-maximal effect. A digest of the protocol:
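HEK293 cells stably expressing human DRD2, pre-treated with PDE inhibitor Ro20-1724 (0.1 mM final) and compound 10 min at room temperature, then stimulated with NKH477 (200nM […]) for 30 min. cAMP read by HTRF (665/620 nm).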

For experiment [15] the target is unchanged. In words: Dopamine D2 receptor (DRD2) small molecule antagonists, cell-based qHTS assay (AID 1963595; active = well fitted inhibition curve with a large enough effect in the signal ratio in the repeat runs, with a control signal flat; the % refers to the signal ratio). A digest of the protocol: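 Stable D2 receptor HEK293 line, 24 h after seeding. Compound preincubated 10 min, then quinpirole (12 nM) with forskolin analogue NKH477 (200 nM), 30 min, room temperature. Detection by time-resolved FRET of cAMP.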
The target of experiment [16] is 5-hydroxytryptamine receptor 2A (Homo sapiens) (UniProt P28223). In words: 5-hydroxytryptamine receptor 2A (HTR2A) small molecule antagonists, cell-based qHTS assay (AID 1963586). Also: nearly all actives have a fitted effect of over 45% in size. Also: potency is read from the fitted curve at half-maximal effect. A digest of the protocol: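 Antagonist-mode intracellular calcium assay: DOI (4 nM) added after 5 min compound pre-incubation at room temperature to dye-loaded HTR2A-CHO cells. Fluorescence followed for 3 min, sampled every second.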
5-hydroxytryptamine receptor 2A (Homo sapiens), sequence (P28223 whole entry, looked up): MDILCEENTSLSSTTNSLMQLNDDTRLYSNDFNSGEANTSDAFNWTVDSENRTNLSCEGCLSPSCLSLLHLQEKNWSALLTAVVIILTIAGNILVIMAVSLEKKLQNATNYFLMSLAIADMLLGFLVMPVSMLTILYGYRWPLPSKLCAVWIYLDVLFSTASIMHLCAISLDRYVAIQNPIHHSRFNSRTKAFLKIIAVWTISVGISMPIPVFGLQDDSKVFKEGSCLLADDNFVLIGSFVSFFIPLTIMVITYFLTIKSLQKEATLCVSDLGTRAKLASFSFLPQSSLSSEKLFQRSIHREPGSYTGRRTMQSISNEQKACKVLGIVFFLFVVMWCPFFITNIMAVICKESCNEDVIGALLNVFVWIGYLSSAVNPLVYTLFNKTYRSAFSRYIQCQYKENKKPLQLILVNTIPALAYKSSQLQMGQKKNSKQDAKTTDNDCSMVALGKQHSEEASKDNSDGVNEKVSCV

Experiment [17] has the same target. In words: 5-hydroxytryptamine receptor 2A (HTR2A) small molecule agonists, cell-based qHTS assay (AID 1963587). Also: nearly all actives have a fitted effect of over 30% in size. Also: potency is read from the fitted curve at half-maximal effect. The method, boiled down: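 CHO cells stably expressing human HTR2A, plated 18 h, loaded with calcium dye 1 h at 37 C. Agonist mode: compounds added and intracellular calcium fluorescence recorded kinetically for 2 min at 1 sec intervals.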
Experiment [18] concerns the target Muscarinic acetylcholine receptor M1 (Homo sapiens) (UniProt P11229). In words: Cholinergic receptor muscarinic 1 (CHRM1) small molecule antagonists, cell-based qHTS assay (AID 1963588). Also: nearly all actives have a fitted effect of over 40% in size. The method, boiled down: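 CHRM1-CHO calcium-flux assay, antagonist mode. Cells were seeded 18 h, dye-loaded 1 h at 37 C and given compound for 5 min at RT, then acetylcholine was added at 50nM. FDSS fluorescence was read 3 min; 15 concentrations, three runs.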

Experiment [19] shares this target. The experiment can be described thus: Cholinergic receptor muscarinic 1 (CHRM1) small molecule agonists, cell-based qHTS assay (AID 1963589). Also: nearly all actives have a fitted effect of over 35% in size. Also: potency is read from the fitted curve at half-maximal effect. A digest of the protocol:
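Measures agonist-induced intracellular calcium rise. Stable human CHRM1 CHO line, 1 h dye load at 37 C, compounds from DMSO, kinetic fluorescence read.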

Experiment [20] can be described thus: p53 small molecule agonists, cell-based qHTS assay with rat liver microsomes (AID 1963578). The method, boiled down: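 Fluorescence from a beta-lactamase reporter under a p53 response element was measured after cells had been incubated 16 h at 37 C with test compound and rat liver microsomes plus NADPH (0.5 mg/mL final each).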

A number with no mark means an inactive call. Records with an inconclusive call do not appear. The source made the active and inactive calls. Unless noted, calls follow the shape of the full dose curve.

Results on seven compounds are retold here after PubChem BioAssay (Tox21).
% is scaled to controls: 0 for no effect and ±100 for the full control effect.

D(2) dopamine receptor (Homo sapiens), sequence (P14416 whole entry, looked up): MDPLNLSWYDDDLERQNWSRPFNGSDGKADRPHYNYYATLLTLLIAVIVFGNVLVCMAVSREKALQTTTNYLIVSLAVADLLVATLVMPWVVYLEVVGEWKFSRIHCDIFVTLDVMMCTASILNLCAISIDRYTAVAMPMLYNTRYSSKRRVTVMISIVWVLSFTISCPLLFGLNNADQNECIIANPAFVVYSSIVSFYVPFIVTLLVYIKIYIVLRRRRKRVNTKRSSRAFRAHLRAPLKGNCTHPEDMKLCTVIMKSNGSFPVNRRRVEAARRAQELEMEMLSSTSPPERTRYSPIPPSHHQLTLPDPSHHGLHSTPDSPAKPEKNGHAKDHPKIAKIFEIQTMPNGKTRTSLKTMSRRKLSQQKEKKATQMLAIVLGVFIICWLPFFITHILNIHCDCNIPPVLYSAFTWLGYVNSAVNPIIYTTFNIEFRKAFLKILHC
Beta-2 adrenergic receptor (Homo sapiens), sequence (P07550 whole entry, looked up): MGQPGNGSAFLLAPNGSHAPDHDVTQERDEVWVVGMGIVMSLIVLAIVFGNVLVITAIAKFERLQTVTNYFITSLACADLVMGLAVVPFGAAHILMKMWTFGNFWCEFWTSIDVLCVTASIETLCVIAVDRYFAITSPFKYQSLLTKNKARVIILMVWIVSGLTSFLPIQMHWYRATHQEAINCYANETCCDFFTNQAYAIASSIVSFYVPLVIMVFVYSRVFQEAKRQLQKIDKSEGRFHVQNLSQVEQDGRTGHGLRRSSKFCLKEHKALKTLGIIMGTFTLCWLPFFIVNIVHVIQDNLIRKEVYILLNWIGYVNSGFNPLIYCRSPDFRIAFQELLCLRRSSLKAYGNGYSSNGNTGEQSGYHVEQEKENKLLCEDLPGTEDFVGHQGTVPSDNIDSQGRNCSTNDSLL
Gonadotropin-releasing hormone receptor (Homo sapiens), sequence (P30968 whole entry, looked up): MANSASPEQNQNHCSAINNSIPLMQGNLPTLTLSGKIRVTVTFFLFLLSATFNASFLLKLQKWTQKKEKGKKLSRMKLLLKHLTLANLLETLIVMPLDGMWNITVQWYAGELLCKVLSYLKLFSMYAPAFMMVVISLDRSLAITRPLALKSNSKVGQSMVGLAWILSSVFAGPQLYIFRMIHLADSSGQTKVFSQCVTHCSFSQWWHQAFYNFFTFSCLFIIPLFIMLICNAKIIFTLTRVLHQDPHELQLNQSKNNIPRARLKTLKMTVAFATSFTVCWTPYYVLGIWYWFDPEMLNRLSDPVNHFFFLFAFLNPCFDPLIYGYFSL
Muscarinic acetylcholine receptor M1 (Homo sapiens), sequence (P11229 whole entry, looked up): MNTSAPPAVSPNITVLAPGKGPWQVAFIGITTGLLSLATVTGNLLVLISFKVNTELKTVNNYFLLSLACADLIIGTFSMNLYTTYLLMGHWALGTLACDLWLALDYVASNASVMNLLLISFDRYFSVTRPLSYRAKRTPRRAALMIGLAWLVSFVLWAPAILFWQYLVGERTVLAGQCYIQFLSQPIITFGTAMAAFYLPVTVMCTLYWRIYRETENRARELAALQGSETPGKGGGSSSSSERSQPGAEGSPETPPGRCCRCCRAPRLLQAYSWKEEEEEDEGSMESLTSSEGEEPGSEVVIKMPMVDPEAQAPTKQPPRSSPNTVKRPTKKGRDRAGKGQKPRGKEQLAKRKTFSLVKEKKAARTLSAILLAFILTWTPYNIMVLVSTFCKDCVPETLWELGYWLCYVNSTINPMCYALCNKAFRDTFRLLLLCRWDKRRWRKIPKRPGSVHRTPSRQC
KiSS-1 receptor (Homo sapiens), sequence (Q969F8 whole entry, looked up): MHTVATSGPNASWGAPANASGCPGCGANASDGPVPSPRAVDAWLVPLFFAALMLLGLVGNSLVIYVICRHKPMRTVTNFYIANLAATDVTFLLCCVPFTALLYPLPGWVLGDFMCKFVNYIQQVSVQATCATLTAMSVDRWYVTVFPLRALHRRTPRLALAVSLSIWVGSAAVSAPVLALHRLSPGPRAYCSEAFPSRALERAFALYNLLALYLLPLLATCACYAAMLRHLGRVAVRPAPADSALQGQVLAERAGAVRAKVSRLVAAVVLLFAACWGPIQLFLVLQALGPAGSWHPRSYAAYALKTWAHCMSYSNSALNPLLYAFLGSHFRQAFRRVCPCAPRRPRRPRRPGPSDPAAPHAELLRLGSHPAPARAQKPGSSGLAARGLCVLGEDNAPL

`Nc1ccn([C@H]2CS[C@@H](CO)O2)c(=O)n1`: the Potency entry in experiment [1], in [2], in experiment [3], in [4], in experiment [5] and in experiment [6] was “inactive” each time. The Potency entry in experiment [7], in experiment [8], in experiment [9], in experiment [10], in [11] and in experiment [12] was “inactive” throughout. Further, the Potency result in [13], in experiment [14] and in [15] was “inactive” in each case.

Consider `CCOB(OCC)OCC`, for which the Potency entry in experiment [1], in experiment [2], in experiment [3], in [4], in experiment [5] and in [6] was “inactive” in each case. In addition, the Potency entry in experiment [7], in experiment [8], in experiment [9], in experiment [16], in experiment [17] and in experiment [18] was “inactive” each time. Further, the Potency entry in [19], in experiment [10], in experiment [11], in [12], in [13] and in experiment [14] was “inactive” throughout.

Consider `CC(=O)Oc1ccc(C(=C2CCCCC2)c2ccc(OC(C)=O)cc2)cc1`, for which the Potency entry in experiment [1], in [2], in experiment [3], in [4], in [5] and in experiment [6] was “inactive” throughout. In addition, the Potency result in experiment [7], in experiment [8], in experiment [16], in [17], in experiment [18] and in [19] was “inactive” each time. The Potency result in experiment [10], in experiment [11], in [12], in experiment [13], in [14] and in experiment [15] was “inactive” throughout.

Take `CCN(CC)c1ccc2c(-c3ccccc3C(=O)O)c3ccc(=[N+](CC)CC)cc-3oc2c1`: the Potency in experiment [1] is 15.4 µM (active); in experiment [2] it was 34.7 µM (active); in experiment [3], 49 µM (active); in experiment [4], 34.7 µM (active); in experiment [17], 49 µM (active); in [19] it was 43.6 µM (active). Further, in experiment [14], the Potency is 58.8 µM (active). The Potency entry in experiment [5], in experiment [20], in experiment [7], in experiment [8], in experiment [9] and in [16] was “inactive” in each case. Besides, the Potency result in experiment [10] and in experiment [11] was “inactive” throughout.

Regarding `NCCN1CCOCC1`, the Potency entry in experiment [1], in experiment [2], in experiment [3], in experiment [4], in experiment [5] and in experiment [20] was “inactive” in each case. The Potency entry in experiment [7], in [8], in experiment [9], in [16], in [17] and in experiment [19] was “inactive” throughout. Moreover, the Potency entry in [10], in experiment [11], in experiment [12], in [14] and in [15] was “inactive” each time.

In the case of `C=C/C=C/C=C/CCCCC`, the activity change, negative = cytotoxicity was 4.28% [at 19 µM] in experiment [1], -6.94% [at 13.5 µM] in [7] and -4.28% [at 13.5 µM] in experiment [8]. Moreover, the activity change in [2] is 0.656% [at 11.8 µM, stronger effect = higher value]. In addition, the activation in [3] was 1.28% [at 15.8 µM]; in experiment [4], 0.367% [at 11.8 µM]; in experiment [5], -4.49% [at 13.5 µM]; in [20] it was 0.431% [at 13.6 µM]; in experiment [17] it was -2.6% [at 15.9 µM]; in experiment [10], 0.016% [at 19 µM]. In [14], the activation is -0.0392% [at 19 µM]. Further, in [16], the activity, negative = inhibition was -10.4% [at 12.7 µM]. Moreover, the activity change, negative = inhibition in experiment [11] is 0.0574% [at 18.9 µM]; in [12], 4.38% [at 19 µM]; in experiment [15], -7.54% [at 18.9 µM].

Consider `C#CCN(C)CCCOc1ccc(Cl)cc1Cl`, for which the Potency result in [1], in experiment [2], in [3], in [4], in [5] and in experiment [20] was “inactive” throughout. Also, the Potency entry in experiment [7], in experiment [8], in experiment [9], in experiment [17], in [19] and in experiment [10] was “inactive” each time. Besides, the Potency entry in [11], in experiment [12] and in experiment [13] was “inactive” throughout. Besides, in [16], the Potency is 16.3 µM (active).
